# PubChem BioAssay AID372 (MTDP, 2006)
# The whole screen tested about 100,000 compounds, of which about 770 (0.77%) were called active. Cut-off read from the data, not from the text of the source: active = inhibition above about 50%; inactive = the rest. The sample as a whole holds a higher share of actives than the screen did.
# Target: Gag-Pol polyprotein (Human immunodeficiency virus type 1 group M subtype B (isolate HXB2)) (UniProt P04585)
# Assay: RNase H inhibition, HIV 1 Gag Pol polyprotein, FRET biochemical assay, screening (AID 372)
# Settings: HIV-1 RT RNase H, FRET RNA/DNA substrate fluorescence; at 10 µM; active compounds read high
row,SMILES,inhibition
1,CCN1C(=O)/C(=C\c2ccc(O)c(OC)c2)SC1=S,36% (inactive)
2,CCOc1ccc(C(=O)Nc2cccc(S(N)(=O)=O)c2)cc1Br,4% (inactive)
3,Cc1cccc2c(N=NC(=O)COc3cccc(Br)c3)c(O)n(C)c12,20% (inactive)
4,O=C1/C(=C/c2ccc(O)c(O)c2)SC(=S)N1c1cccc(F)c1,84% (active)
5,Cc1ccc(N2C(=O)C(=Cc3ccc(O)cc3)C(=O)N(c3ccc(C)cc3)C2=S)cc1,56% (active)
6,CC(=O)N(c1ccccc1)C1CC(C)Nc2ccccc21 (configuration not stated),1% (inactive)
7,O=C(c1c(Cl)cccc1Cl)N1CCN(c2ccccc2)CC1,6% (inactive)
8,O=S(=O)(Oc1ccc2ccccc2c1)c1cc(Cl)c(Cl)cc1Cl,58% (active)
9,COc1ccc(Cc2nc3ccccc3c(=O)n2/N=C/c2c[nH]c3ccccc23)cc1OC,52% (active)
10,Cc1ccc2cccc(OS(=O)(=O)c3ccc(Cl)cc3C)c2n1,43% (inactive)
11,Cc1ccc(-n2c(O)c(/C=C3\C=Nc4ccccc43)c(=O)[nH]c2=S)cc1,15% (inactive)
12,CN1CCN(/N=C/c2ccc([N+](=O)[O-])s2)CC1,6% (inactive)
13,COc1ccc2ccccc2c1-c1cc(C(=O)N/N=C/c2ccc(C)cc2)[nH]n1,13% (inactive)
14,Cc1ccc(C(=O)CSc2nc(N)c(C#N)c(-c3ccc(O)cc3)c2C#N)cc1,47% (inactive)
15,CCOC(=O)C1=C(C)NC(=S)NC1c1ccc(Cl)c(Cl)c1 (configuration not stated),7% (inactive)
16,O=C(Nc1cc([N+](=O)[O-])ccc1F)c1ccc(-c2cc(Cl)ccc2Cl)o1,31% (inactive)
17,COc1ccc(C2CC(=O)C3=C(C2)NC(C)=C(C(=O)OCc2ccccc2)C3c2cc(OC)c(OC)c(OC)c2)cc1 (configuration not stated),10% (inactive)
18,COc1ccc(CNC(=O)CN(c2ccccc2OC)S(=O)(=O)c2ccccc2)cc1,9% (inactive)
19,CN(C)c1nc(-c2ccccc2)c2cc(Cl)ccc2n1,13% (inactive)
20,Cc1ccc(/C=C2/SC(=S)N(CCCC(=O)Nc3cc(Cl)ccc3O)C2=O)cc1,16% (inactive)
21,COc1ccc(/C=C/C(=O)N2c3ccc(C)cc3-c3c(ssc3=S)C2(C)C)cc1OC,57% (active)
22,O=C1NC(=O)N(c2cccc(F)c2)C(=O)/C1=C/c1cccn1-c1ccccc1,24% (inactive)
23,Cc1ccc2nc(-c3ccc(Cl)c(NC(=S)NC(=O)c4ccccc4C)c3)oc2c1,42% (inactive)

row,SMILES,inhibition
1,COc1cc(C=O)ccc1OCCCOc1ccc([N+](=O)[O-])cc1Cl,29% (inactive)
2,CC1=NN(c2ccc(S(N)(=O)=O)cc2)C(=O)/C1=C\c1ccc(-c2ccc(C)c(Cl)c2)o1,53% (active)
3,O=C1NC(=O)N(Cc2ccco2)C(=O)/C1=C\c1ccc(-c2ccc(Cl)cc2Cl)o1,58% (active)
4,CCCCOC(=O)C1=C(C)NC(=O)NC1c1ccc(Br)cc1 (configuration not stated),23% (inactive)
5,C=CCn1cc(/C=c2\sc3n(c2=O)C(c2ccc(SC)cc2)C(C(=O)OCC)=C(C)N=3)c2ccccc21 (configuration not stated),24% (inactive)
6,O=C(/C=C/c1ccc(-c2ccc(Cl)cc2)o1)c1ccccc1,20% (inactive)
7,Clc1cccc(Cl)c1OCCN1CCCC1,56% (active)
8,N#CC1=C(N)Oc2c(ccc3ccccc23)C1c1ccccc1Cl (configuration not stated),29% (inactive)
9,O=C(c1ccccc1)c1cccc(NC(=O)C2CCCCC2)c1,51% (active)
10,O=C(O)CCCCCN1C(=O)/C(=C/c2ccc(O)c(O)c2)SC1=S,53% (active)
11,COc1ccccc1/C=C/C(=O)c1c(-c2ccccc2)c2cc(Br)ccc2[nH]c1=O,57% (active)
12,O=C(Cc1ccc(Cl)cc1)Nc1ccc2oc(-c3ccccc3Br)nc2c1,24% (inactive)
13,COc1c(Cl)cc(C(=O)Nc2cccc(-c3nc4cc(C)cc(C)c4o3)c2)cc1Cl,20% (inactive)
14,Cc1ccc(/C=C2\SC(=S)N(CCC(=O)Nc3cc([N+](=O)[O-])ccc3O)C2=O)cc1,0% (inactive)
15,COc1ccc(/C=N/Nc2nc(Nc3ccc(F)cc3)nc(N3CCCCC3)n2)cc1,6% (inactive)
16,Cc1ccc(C(=O)Nc2ccc3nn(-c4ccc(Cl)cc4)nc3c2)cc1[N+](=O)[O-],51% (active)
17,CCOc1ccc(/C=C/c2c([N+](=O)[O-])c(=O)n(C)c(=O)n2C)cc1,16% (inactive)
18,CCN1C(=O)NC(c2ccc(Br)cc2)C(C(=O)OCCOC)=C1C (configuration not stated),0% (inactive)
19,Cc1ccc(-n2nc3ccc(NC(=O)c4cccc([N+](=O)[O-])c4)cc3n2)cc1Cl,43% (inactive)
20,Cn1c(SC/C=C/c2ccccc2)nc2sc3c(c2c1=O)CCC3,2% (inactive)
21,Cc1cccc(OC(=O)c2cccc([N+](=O)[O-])c2)c1,6% (inactive)
22,Nc1c(Cl)cc2c(c1Oc1ccccc1)C(=O)c1ccccc1C2=O,8% (inactive)
23,O=C(/C=C/c1ccccc1Cl)c1c(-c2ccccc2)c2cc(Br)ccc2[nH]c1=O,49% (inactive)

row,SMILES,inhibition
1,CC(C)(C)N(Cc1ccccc1)C(=O)CCN1C(=O)/C(=C\c2cccs2)SC1=S,12% (inactive)
2,O=C(Nc1ccccc1I)c1ncn[nH]1,54% (active)
3,COc1ccc([N+](=O)[O-])cc1-c1ccc(/C=C(\C#N)c2nc3ccc(C)cc3[nH]2)o1,34% (inactive)
4,O=C(O)c1ccc2c3c(cccc13)C(=O)N(c1ccccc1)C2=O,21% (inactive)
5,NS(=O)(=O)c1ccc2c(c1)C1C=CCC1C(c1ccc([N+](=O)[O-])cc1)N2 (configuration not stated),19% (inactive)
6,CCN1C(=O)/C(=C2\SC(=S)N(CC(=O)O)C2=O)c2ccccc21,7% (inactive)
7,CCOC(=O)C1=C(C)N=c2s/c(=C\c3ccc(-c4ccc(Cl)cc4[N+](=O)[O-])o3)c(=O)n2C1c1ccc(OC)cc1 (configuration not stated),43% (inactive)
8,COc1ccc(I)cc1S(=O)(=O)N1CCN(c2ccc(F)cc2)CC1,16% (inactive)
9,COc1ccccc1CC(=O)Nc1cc(C)ccn1,53% (active)
10,CC1=C(C(=O)Nc2ccc(C)c(Cl)c2)C(c2cccc([N+](=O)[O-])c2)NC(=O)N1 (configuration not stated),6% (inactive)
11,COc1ccc(NC(=O)/C(C#N)=C/c2cccc(O)c2)cc1,12% (inactive)
12,COc1ccc(OC)c(N(CC(=O)N/N=C/c2cc(Br)ccc2OC)S(=O)(=O)c2ccccc2)c1,2% (inactive)
13,O=C1/C(=C\c2ccc(O)cc2)SC(=S)N1c1ccc(Cl)cc1,36% (inactive)
14,Cc1cc(C)c2nc3s/c(=C\c4cccc([N+](=O)[O-])c4)c(=O)n3c2c1,10% (inactive)
15,O=C(/C=C\c1ccc(-c2cc(Cl)ccc2Cl)o1)c1ccccc1,40% (inactive)
16,O=C(N/N=C/c1cccc(/C=N/NC(=O)c2cccnc2)c1)c1cccnc1,0% (inactive)
17,COc1ccc(-c2csc(/C(C#N)=C\Nc3cccc(C)c3C)n2)cc1OC,17% (inactive)
18,O=C1NC(=O)N(c2ccc(Cl)cc2)C(=O)/C1=C/c1cccn1-c1ccccc1,12% (inactive)
19,COc1ccc(C2NC(=S)NC(C)=C2C(=O)Nc2ccc(C)c(Cl)c2)cc1 (configuration not stated),10% (inactive)
20,CCOC(=O)C1=C(C)N=c2s/c(=C\c3ccc(-c4ccc(OC)cc4[N+](=O)[O-])o3)c(=O)n2C1c1ccc(OC)cc1 (configuration not stated),0% (inactive)
21,COc1ccc(C(=O)Nc2cccc(-c3nc4cc(C)ccc4o3)c2)cc1[N+](=O)[O-],1% (inactive)
22,NC(=O)C1CCN(C2CC(=O)N(c3ccc(Cl)cc3)C2=O)CC1 (configuration not stated),12% (inactive)
23,Cc1ccc(/C=N/NC(=O)Cc2ccc(Cl)cc2)o1,7% (inactive)

row,SMILES,inhibition
1,CC(C)C(=O)NC(c1ccc(N(C)C)cc1)c1ccc2cccnc2c1O (configuration not stated),7% (inactive)
2,CC(C)NS(=O)(=O)c1ccc(Br)cc1,0% (inactive)
3,O=C1NC(=O)N(c2ccc3c(c2)OCO3)C(=O)/C1=C/c1ccc(Sc2ccccc2)o1,0% (inactive)
4,COc1cccc(/C=C2/SC(NC(C)=O)=NC2=O)c1OC,8% (inactive)
5,CCOC(=O)C1=C(C)N=c2s/c(=C\c3ccc(-c4ccc(C)c([N+](=O)[O-])c4)o3)c(=O)n2C1c1ccc2c(c1)OCO2 (configuration not stated),8% (inactive)
6,O=C(O)c1ccc(-c2ccc(/C=N/N3C(=O)C4C5C=CC(CC5)C4C3=O)o2)cc1 (configuration not stated),2% (inactive)
7,CCOc1ccccc1NC(=O)CSCc1ccccc1Cl,51% (active)
8,COc1ccc2c(c1)CC/C(=C\c1ccc([N+](=O)[O-])cc1)C2=O,4% (inactive)
9,CCC(C)OC(=O)C1=C(C)NC2=C(C(=O)CC(c3ccc(Cl)cc3)C2)C1c1ccc(OC(C)=O)cc1 (configuration not stated),11% (inactive)
10,O=C(N/N=C/c1ccc([N+](=O)[O-])cc1)c1cc(-c2ccc3ccccc3c2)n[nH]1,50% (active)
11,CCOC(=O)C1=C(C)N=c2s/c(=C\c3ccc(-c4ccc(OC)cc4[N+](=O)[O-])o3)c(=O)n2C1c1ccc(C)cc1 (configuration not stated),44% (inactive)
12,O=C(/C=C/c1ccco1)Nc1ccc2oc(-c3ccccc3)nc2c1,15% (inactive)
13,COc1ccc(/C=N/c2sc(C)c(C)c2C#N)cc1,12% (inactive)
14,Cc1ccc(N(CC(=O)N/N=C/c2cccc(Cl)c2)S(=O)(=O)c2ccc(F)cc2)cc1,13% (inactive)
15,COc1cc(/C=C2\SC(=S)NC2=O)ccc1OS(=O)(=O)c1ccc(C)cc1,24% (inactive)
16,Cc1ccc(/C(O)=C2\C(=O)C(=O)N(CCCC(=O)O)C2c2ccc(F)cc2)cc1 (configuration not stated),4% (inactive)
17,CC1(C)CC(=O)C(C=NC2CCCCCCC2)=C(O)C1,3% (inactive)
18,CC1=C(C(=O)OC2CCCCC2)C(c2ccccc2[N+](=O)[O-])C2=C(CCCC2=O)N1 (configuration not stated),10% (inactive)
19,CCOC(=O)C1=C(C)N=c2s/c(=C\c3ccc(-c4cc(C)c(C)c([N+](=O)[O-])c4)o3)c(=O)n2C1c1ccc(Cl)cc1 (configuration not stated),37% (inactive)
20,Cc1ccc(-c2cc(=O)c3cc(Cl)ccc3o2)cc1,5% (inactive)
21,Cc1ccn2c(-c3csc(Nc4ccc(O)cc4)n3)c(C)nc2c1,8% (inactive)
22,COc1ccccc1NC(=O)Nc1nnc(-c2ccccc2SCc2ccc(F)cc2)s1,10% (inactive)
23,COc1cc(-c2nc3ccccn3c2/N=C/c2cccc([N+](=O)[O-])c2)ccc1O,17% (inactive)
